Screening results (PubChem BioAssay)
An excerpt weighted towards active compounds, which were near 2.2% of everything screened.
LMP1 NFkB inh: inhibitors of Epstein-Barr LMP1-induced NF-kappaB reporter | AID 504558 | inhibition, % at 12.5 µM | LMP1-induced NF-kappaB luciferase reporter cells, luminescence | hit rate 0.69% among 350,000; in the data active = inhibition above about 41%; inconclusive = no clear call, values can overlap the other calls
MITF TRPM1 inh: MITF TRPM1 promoter inhibition in SK-MEL-5 cells. SK-MEL-5 TRPM1 promoter luciferase, 24 h. inhibition, % at 12.5 µM. hit rate 0.83% among 330,000;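 active = mean inhibition across replicates of 60% or more, whatever share of single replicates reaches that level; inconclusive = some that reach 60%, reason not given; inactive = mean inhibition across replicates below 60%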
LGR2 inh: inhibitors of bursicon-induced Drosophila LGR2 receptor cAMP signaling; HEK293 LGR2, CRE-luciferase, bursicon-stimulated, 4 h; inhibition, % at 9.99 µM; hit rate 0.35% among 380,000;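 active = drop in luminescence signal, shown as inhibition above about 50% in the replicate tests, limit read from the data, passing the limit was not always enough; inconclusive = probably only some replicates passing the limit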;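 note: agonist challenge used bursicon conditioned medium at about half maximal strength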
PAX8 reporter: inhibitors of PAX8 transcriptional activity in RMG-I cells. RMG-I TPO-luciferase reporter, SteadyGlo, 24 h. inhibition, % at 12.6 µM. hit rate 1.2% among 360,000. AID 652154;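 active = mean replicate inhibition at least 60% with every replicate also reaching 60%; inconclusive = only one of the two criteria is met; inactive = mean below 60% and not all replicates reaching 60%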;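 note: luciferase light reporting Pax8 driven TPO promoter activity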
EWS-Fli block: blocks EWS/Fli oncoprotein-driven transcription; A673 NR0B1-luciferase reporter, viability-normalised; hit rate 0.67% among 350,000; inhibition, % at 12.6 µM; AID 651661;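 active = mean inhibition of at least 50% after viability correction, with every replicate also passing that limit; inconclusive = mean reaches 50% but only one of two replicates passes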;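 note: firefly luciferase signal divided by Alamar Blue viability fluorescence both relative to DMSO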
Shn3 3UTR inh: reduces Shn3 3'UTR luciferase signal in osteoblasts | Clone20 osteoblast Shn3 3'UTR firefly luciferase, 24 h | inhibition, % at 12.5 µM | hit rate 0.52% among 360,000 | AID 588674;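 active = mean inhibition of at least 75% with every replicate also reaching 75%; inconclusive = mean inhibition at least 75% but some replicate below; inactive = mean inhibition below 75%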
A number is an active result; 0 = inactive; ? = inconclusive; - = no result given.

SMILES	LMP1 NFkB inh	MITF TRPM1 inh	LGR2 inh	PAX8 reporter	EWS-Fli block	Shn3 3UTR inh
COc1ccc(C(=O)Nc2ccc(OCc3ccccc3)cc2)cc1[N+](=O)[O-]	0	0	-	-	-	0
CCc1cc(-c2n[nH]c(CCC(=O)O)c2-c2nc3ccccc3n2C)c(O)cc1O	0	0	0	0	0	0
Cc1ccsc1/C=N/NC(=O)c1ccncc1	0	0	0	0	0	0
C[C@H]1CN([C@@H](C)CO)C(=O)c2cccc(NC(=O)Nc3ccc(F)cc3)c2O[C@@H]1CN(C)Cc1ccc(Cl)c(Cl)c1	-	-	0	-	0	-
C[C@H]1CN([C@@H](C)CO)C(=O)Cc2cc(NC(=O)Nc3ccc(C(F)(F)F)cc3)ccc2O[C@H]1CN(C)Cc1ccc(C(=O)Nc2ccccc2N)cc1	-	-	0	-	79	-
O=c1oc2ccccc2cc1-c1nc2c(s1)CCCC2	0	0	0	-	59.6	0
CCCCCCCCNc1ncnc2ccccc12	0	0	-	-	-	0
COC(=O)[C@]12CCCCC=C1N(Cc1ccccc1)C(=O)[C@H](CC(=O)N1CCN(C(=O)c3ccco3)CC1)C2	-	-	0	81	0	-
COC(=O)c1ccc2nc(NC(=O)C(C)(C)C)sc2c1	0	0	64	0	54	0
CCN(CC)S(=O)(=O)c1cc(NC(=O)C2CCN(c3ncnc4sc(C)c(C)c34)CC2)ccc1Cl	0	63.8	0	71.8	0	89.0
CCC(=O)Nc1ccc2c(c1)C(=O)N(C)C[C@H](OC)[C@H](C)CN(Cc1ccccn1)[C@@H](C)CO2	-	-	0	0	0	-
CCCOc1cccc(-c2cc(C(=O)N/N=C/c3ccccn3)c3ccccc3n2)c1	0	90	0	0	-	0
COCc1cn([C@@H]2C[C@@H]3O[C@@H](CO)CC[C@@H]3O[C@@H]2CCc2ccc(-c3ccc(OC)cc3)cc2)nn1	-	-	-	0	0	-
CCCC(=O)Nc1ccc2c(c1)C(=O)N(C)C[C@H](OC)[C@@H](C)CN(CC1CCCC1)[C@@H](C)CO2	-	-	0	-	0	-
COc1ccc(-n2nc([N+](=O)[O-])c(=NCc3ccco3)n2O)cc1	0	0	0	0	0	0
O=C(Cc1ccccn1)N[C@H]1CC[C@@H](CCn2cc(-c3ccccc3)nn2)O[C@@H]1CO	-	-	0	0	0	-
CCOC(=O)C1=C(C)NC(C)=C(C(=O)OCC)C1c1cccc([N+](=O)[O-])c1	0	-	0	0	0	0
O=C(/C=C/c1c(Cl)nc2ccccn12)Nc1ccc(F)cc1	0	0	-	111	0	0
CSc1nc2c(cc1C#N)CCC2	0	0	0	0	0	0
CC(C)NC(=O)N1C[C@@H]2[C@H](c3ccccc31)[C@@H](CO)N2C(=O)c1ccccc1F	-	-	0	0	0	-
CSC(=N/N=C(\N)c1cnccn1)SC	43	0	0	0	-	0
CSc1ccc(NC(=O)Nc2cc(C)ccn2)cc1	0	0	58	0	52	0
Oc1ccccc1C=NNC(=S)Nc1ccc(F)cc1	0	0	0	0	0	90.1
CC(C)(C)[C@H](N)C(=O)N[C@H]1CCC2C3CC=C4C[C@@H](O)CC[C@]4(C)C3CC[C@@]21C (stereo partly specified)	0	76.1	64.8	95.1	55.6	0
CN(C)CCNc1ccc(CO)c2oc3ccc(O)cc3c(=O)c12	0	0	0	-	55.3	0
SMILES	LMP1 NFkB inh	MITF TRPM1 inh	LGR2 inh	PAX8 reporter	EWS-Fli block	Shn3 3UTR inh
CC(C)CC(NC(=O)OCc1ccccc1)C(=O)NC(Cc1ccccc1)C(=O)CCl (stereo unspecified)	0	114	0	0	0	0
O=C(Cc1ccccc1)N1CC[C@@H]2[C@H]1c1cc(-c3cccc(F)c3)ccc1N[C@@H]2CO	-	-	0	68	0	-
Cc1noc(C)c1NC(=O)Nc1ccc2c(c1)CC(=O)N([C@@H](C)CO)C[C@@H](C)[C@H](CN(C)C(=O)Nc1ccc3c(c1)OCO3)O2	-	-	0	0	0	-
Cc1noc(C)c1NC(=O)NCC[C@@H]1CC[C@H](NC(=O)c2ccncc2)[C@H](CO)O1	-	-	0	0	0	-
COc1cccc(-c2cc3nc(-c4ccccc4)cc(N4CCN(C(=O)c5ccoc5)CC4)n3n2)c1	0	-	0	68	0	0
C[C@H]1CN([C@@H](C)CO)C(=O)c2cccc(NC(=O)C3CCOCC3)c2O[C@@H]1CN(C)C(=O)Nc1ccc(F)cc1	-	-	0	0	0	-
COc1ccc(NC(=O)Nc2ccc3c(c2)C(=O)N([C@@H](C)CO)C[C@@H](C)[C@@H](CN(C)Cc2ccc(C(F)(F)F)cc2)OCCCC[C@@H](C)O3)cc1	-	-	0	84	0	-
COc1ccc(NC(=O)Nc2ccc3c(c2)C(=O)N([C@@H](C)CO)C[C@@H](C)[C@@H](CN(C)Cc2ccc(C(F)(F)F)cc2)OCCCC[C@H](C)O3)cc1	-	-	0	72	0	-
COc1cc2c3nnc(-c4ccc(F)cc4)c-3cn(Cc3cccc(F)c3)c2cc1OC	0	75.3	-	-	-	0
N#CC(C#N)=C1C=CC=CN1/C(=C\c1ccco1)C(=O)c1ccc(-c2ccccc2)cc1	0	72.7	0	92.4	-	0
COc1ccc(-c2ccc3c(c2)[C@@H]2[C@@H](CCN2S(=O)(=O)c2ccc(OC)cc2)[C@H](CO)N3C)cc1	-	-	0	0	0	-
Cc1noc(C)c1S(=O)(=O)Nc1ccc2c(c1)CC(=O)N([C@H](C)CO)C[C@@H](C)[C@H](CN(C)C(=O)Nc1ccccc1)O2	-	-	0	-	0	-
COc1ccc(C(=O)Nn2c(SCC(=O)c3ccc(Cl)cc3)nc3ccccc3c2=O)cc1	48	0	-	0	-	0
COCCn1c(C)cc(C(=O)COC(=O)c2ccccc2Br)c1C	54	81	-	0	0	0
CCOC(=O)N1C(=O)[C@@](CC)(c2ccccc2)N1C(=O)OCC	0	74.8	0	0	0	0
COc1ccccc1-c1ccc2c(c1)[C@@H]1[C@@H](CCN1C(=O)C1CCCCC1)[C@@H](CO)N2	-	-	-	105	0	-
COc1ccc(-c2nc(CS(=O)CC(=O)NCc3ccc(Cl)cc3)c(C)o2)cc1 (stereo unspecified)	44	0	0	0	0	0
N#CCCCC#Cc1ccc2c(c1)COc1c3ccccc3nn1-2	0	0	98.2	0	66.8	0
O=C(O)c1cnccn1	0	0	0	0	0	0
